Bioassay records: PubChem BioAssay, Center for Chemical Genomics, University of Michigan
Only a selection was taken, and hits are over-represented in it overall.
Dicer inh: human Dicer pre-microRNA cleavage inhibition. Q9UPY3. z-score at 25 µM. 47,000 tested, 6% active. cat-ELCCA pre-miR-21 Dicer processing, chemiluminescence; hits give high values; in the data active = z-score above about 3, passing the limit was not always enough;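 note: plate controls were vehicle for no effect and no enzyme for full effect; higher signal means more uncleaved substrate so more Dicer inhibition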
* marks the source's active call; other numbers are inactive results.

SMILES | Dicer inh
Nc1nnc(SCC(=O)N2CCc3ccccc3C2)s1 | 1.8
CC(C)(C)c1ccc(OC(=O)c2ccco2)cc1 | 0.7
O=c1ccn(-c2ccc(Cl)cc2)nc1-c1ccnc(-c2ccc(Cl)cc2)n1 | 0.96
CC1CCc2sc3ncnc(N4CCN(CCO)CC4)c3c2C1 (centres undefined) | 8.7
O=C(NCc1ccco1)c1cnn2c1NC(c1ccc(Br)cc1)CC2C(F)(F)F (centres undefined) | 5*
CCOC(=O)C1=C(C)NC2=C(C(=O)CC(c3ccc(OC)cc3)C2)C1c1ccc(O)c(OC)c1 (centres undefined) | -0.1
CCCN1C(=O)C(=O)c2ccccc21 | -0.36
N/C(=N\NS(=O)(=O)c1ccccc1)c1cnccn1 | -1.2
Cc1cc(C)n2nc(COc3ccccc3)c(-c3ccccc3)c2n1 | 2.5
Oc1ccc(-c2csc(Cc3c[nH]c4ccccc34)n2)cc1O | 5.6*
COc1ccc(NC2=NC(C)(CO)CS2)cc1 (centres undefined) | 0.62
O=C1CC(c2cccc(Cl)c2)Cc2nc3nc(C(F)(F)F)nn3cc21 (centres undefined) | 3.8*
O=C1CC(Nc2ccc(N3CCCCC3)cc2)C(=O)N1c1ccccc1F (centres undefined) | 3.3*
CCn1c2c(c(=O)[nH]c1=O)C(c1cccc(OC)c1)C1=C(N2)c2ccccc2C1=O (centres undefined) | 2.1
Cn1cc(NC(=O)OC(C)(C)C)cc1C(=O)O | 20
CC(C)(O)C#Cc1ccc(C2NCCS2)cc1 (centres undefined) | 259*
O=C1NCCc2c1[nH]c1ccc(C3CCCCC3)cc21 | 2.3
COC(=O)C1=C(C)NC2=C(C(=O)c3ccccc32)C1c1cc(Cl)c(OCC(=O)O)c(OC)c1 (centres undefined) | -0.61
O=C(NCc1cccnc1)c1nn2c(c1Br)NC(c1ccccc1)CC2C(F)(F)F (centres undefined) | 0.23
CCCS(=O)(=O)c1c(S(=O)(=O)CCC)c2c(N)cccn2c1C(=O)c1ccc(C)cc1C | 1.8
Cc1cc(=O)oc2cc(NC(=O)CSCC(=O)O)ccc12 | 0.55
CC1=C(C(=O)OCC(C)C)C(c2ccc(C)s2)C2=C(CC(C)(C)CC2=O)N1 (centres undefined) | 2.3
O=C(Nc1ccc2oc(-c3cccc(F)c3)nc2c1)c1ccc([N+](=O)[O-])o1 | 0.94
Cc1ccc(Oc2coc3cc(O)ccc3c2=O)cc1 | 0.2
O=C1CC(N2CCN(c3ccccc3)CC2)C=C1Nc1ccccc1 (centres undefined) | 4*
SMILES | Dicer inh
O=c1oc(-c2cccc(Cl)c2)nc2ccccc12 | 0.1
CSc1nnc(Nc2ccc(Cl)cc2Cl)s1 | 3.9*
Fc1ccc(Cn2nnc3ccccc32)cc1 | 2.6
O=C(CCc1nc(-c2ccc(Cl)cc2)no1)NNC(=S)NCc1ccccc1 | -0.64
O=C(c1nc2nc(-c3ccccc3)cc(C(F)(F)F)n2n1)N1CCOCC1 | -0.57
Cn1cc(C(/C=C/c2ccc([N+](=O)[O-])o2)c2cn(C)c3ccccc23)c2ccccc21 | 1.7
O=S1(=O)N=C(Nc2nnc(SCc3ccccc3Cl)s2)c2ccccc21 | -0.88
Cc1onc(-c2c(Cl)cccc2Cl)c1C(=O)NC(=S)N=S(C)(=O)c1ccccc1 (centres undefined) | -0.24
O=C(O/N=C/c1ncc(C(F)(F)F)cc1Sc1ccc(Cl)cc1)c1cccs1 | -1.7
COc1ccc(CN2CCC(N3CCCCC3)CC2)cc1OC | 0.7
O=c1sc2ccccc2c(Nc2ccccc2)c1[N+](=O)[O-] | 3.6*
O=C1C2ON(c3ccccc3)C(c3ccco3)C2C(=O)N1c1ccccc1 (centres undefined) | 3.5*
CCN(Cc1c(C(=O)O)nnn1-c1nonc1N)c1ccccc1 | 2.6
O=C(Nc1ccc(OC(F)(F)F)cc1)Nc1cncc(C(F)(F)F)c1 | -0.05
O=C(NOC(=O)c1cccs1)c1ccco1 | 0.09
CCOC(=O)c1c(NC(=O)CN2CCc3ccccc32)sc2c1CCN(C(=O)OCC)C2 | -0.43
O=C(Nc1[nH]c2cc([N+](=O)[O-])ccc2c1-c1ccccc1)c1cccs1 | 1.2
Cn1nc(-c2ccc(Cl)cc2)cc1NC(=O)c1ccccc1C(=O)O | 2.6
O=C(O)c1cc2cc(OCc3ccccc3)ccc2[nH]1 | -0.97
CCOC(=O)c1cnc(S/C=C/C(=O)c2ccc(C)cc2)nc1N | -1.6
CCOC(=O)c1c(N)sc(C)c1C | -2.7
CCS(=O)(=O)c1c(S(=O)(=O)CC)c2cc(C(C)(C)C)ccn2c1C(=O)c1ccc(OC)cc1 | 5*
O=C(Oc1ccc2c(=O)c(Oc3ccccc3Cl)coc2c1)c1ccco1 | 8.1
CCCCSC1=C(C#N)C(=O)NC(c2ccc(O)cc2)S1 (centres undefined) | -0.9
CC(=O)OCCCNc1nc2c([nH]1)c(=O)n(C)c(=O)n2C | 0.14
SMILES | Dicer inh
Cn1c(=O)c2c(nc(NCCCO)n2Cc2ccccc2Cl)n(C)c1=O | 1.6
COC(=O)Cc1ccc2oc3ccccc3c(=O)c2c1 | 1.1
Cc1ccc(-c2nc(/N=C/NOC(=O)c3ccc([N+](=O)[O-])cc3)sc2C)cc1Cl | 3.6*
N#C/C(=C\N1CCc2ccccc2C1)C(=O)c1cccs1 | 0.66
Cc1cc(C)n2c(SC(CNS(=O)(=O)c3ccccc3)c3ccccc3)nnc2n1 (centres undefined) | 2.2
CCOC(=O)C(=O)Nc1nc2ccc(S(C)(=O)=O)cc2s1 | 5.8*
O=C(CSc1nnc2sc3ccccc3n12)Nc1nc2c(s1)CCCC2 | 2.8
C#CCN1C(=O)C(O)(CC(=O)c2ccc(C)cc2)c2cc(Br)ccc21 (centres undefined) | 1.2
CN(C)c1ccc(/C=C2\C(=O)Nc3ccccc32)cc1C#N | 0.05
CCOC(=O)C(NC(=O)c1ccccc1Cl)(Nc1ccccn1)C(F)(F)F (centres undefined) | 3.4*
O=C(CS(=O)(=O)c1ccc(Br)cc1)c1ccccc1 | 3.8*
CCOc1ccc(/C(O)=C2/C(=O)C(=O)N(CCN(C)C)C23C(=O)N(C)c2ccccc23)cc1 (centres undefined) | 1.8
CC(C#N)(Cc1ccccc1)Nc1ccc(Cl)cc1 (centres undefined) | 2.5
N#CC1=C(N)Oc2c(ccc3ccccc23)C1c1ccc(Cl)cc1 (centres undefined) | 0.62
CCCCn1c(-c2ccc(N)cc2)nc2ccccc21 | 0.23
Cc1nc(N2CCN(c3ccccc3)CC2)nc2c1C(=O)CC(C)C2 (centres undefined) | 0.21
